Assays:
[1] = test system: Human papillomavirus type 1a protein E7 (residues 44-93); experiment: HPV1a E7 fragment binders on microarrays, primary screen, biochemical, small-molecule microarray, residues 44-93, 635 nm fluorescence (AID 1108); details: small-molecule microarray binding, fluorescence 635 nm; higher = more signal;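 further: E7 fragment applied at 1 µg/mL in TBST for 1 h at 4 C; score combines spot fluorescence with its signal to noise ratio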
[2] = modulators of HCV replicon luciferase signal, primary screen, HCV replication inhibitor project, Huh7 cells, luciferase reporter (AID 1109); details: 48 h, higher = more signal;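 further: huh7 hepatoma cells harbouring a luciferase neomycin HCV replicon reporter; luciferase luminescence as measure of HCV replicon replication; test concentration not given here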
[3] = biological target: Left-right determination factor 2 (Homo sapiens) (UniProt O00292); experiment: LEFTY2 binders on small-molecule microarrays, primary screen, biochemical, small-molecule microarray, 635 nm fluorescence scan (AID 1110); details: LEFTY2 binding, higher = more signal
Sequence of Left-right determination factor 2 (Homo sapiens) (O00292 whole entry, looked up): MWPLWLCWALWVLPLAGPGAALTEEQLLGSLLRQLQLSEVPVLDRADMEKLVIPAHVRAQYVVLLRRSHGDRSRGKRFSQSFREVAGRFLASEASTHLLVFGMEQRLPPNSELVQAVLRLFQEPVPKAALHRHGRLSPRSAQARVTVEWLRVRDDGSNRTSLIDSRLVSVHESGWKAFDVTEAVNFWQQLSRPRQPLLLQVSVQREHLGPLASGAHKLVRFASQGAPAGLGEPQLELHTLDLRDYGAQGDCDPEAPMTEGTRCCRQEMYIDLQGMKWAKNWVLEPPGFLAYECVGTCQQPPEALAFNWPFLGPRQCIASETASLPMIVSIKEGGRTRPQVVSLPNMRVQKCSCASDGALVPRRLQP

[4] = biological target: Calmodulin-1 (Homo sapiens) (UniProt P0DP23); experiment: CALM1 binders on microarrays, EGTA buffer, profiling panel, biochemical, small-molecule microarray, Cy5-labelled CALM1 (AID 1111); details: Cy5-CALM1 binding fluorescence, higher = more signal;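 further: labelled calmodulin applied in Tris saline Tween buffer holding calcium plus EGTA and DTT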
[5] = biological target: Calmodulin-1 (Homo sapiens) (UniProt P0DP23); experiment: calcium-bound CALM1 binders on microarrays, profiling panel, artefact control for SMM control-protein annotation, biochemical, small-molecule microarray, Cy5-labelled CALM1, plus calcium (AID 1112); details: Cy5-CALM1 binding fluorescence, higher = more signal;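 further: score merges spot fluorescence with signal to noise from triplicate slides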
[6] = small-molecule microarray binders of probe aWnt5a, primary screen, biochemical, biotinylated probe, 635/667 nm fluorescence (AID 1113); details: higher = more signal;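 further: score merges 667 nm fluorescence intensity with signal-to-noise per printed feature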
[7] = small-molecule microarray binders of probe aShh, primary screen, biochemical, biotinylated probe, 635/667 nm fluorescence (AID 1114); details: higher = more signal;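 further: probe is biotin-labelled aShh protein from a stem cell growth factor screen; measures binding of labelled protein to compounds printed on the slide; score merges feature fluorescence at 667 nm with signal-to-noise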
[8] = small-molecule microarray binders of probe aNog, primary screen, biochemical, biotinylated probe, 635/667 nm fluorescence (AID 1115); details: higher = more signal;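 further: probe is biotinylated aNog protein used at 0.15 µg/mL for 1 h at 4 C; z-score combines 667 nm fluorescence of each spot with its signal to noise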
[9] = biological target: Torsin-1A-interacting protein 1 (Homo sapiens) (UniProt Q5JTV8); experiment: LAP1 binders from COS7 cell lysate, primary screen, small-molecule microarray, 635/667 nm fluorescence (AID 1116); details: COS7-hLAP1 lysate binding, 635 nm fluorescence, higher = more signal
Sequence of Torsin-1A-interacting protein 1 (Homo sapiens) (Q5JTV8 whole entry, looked up): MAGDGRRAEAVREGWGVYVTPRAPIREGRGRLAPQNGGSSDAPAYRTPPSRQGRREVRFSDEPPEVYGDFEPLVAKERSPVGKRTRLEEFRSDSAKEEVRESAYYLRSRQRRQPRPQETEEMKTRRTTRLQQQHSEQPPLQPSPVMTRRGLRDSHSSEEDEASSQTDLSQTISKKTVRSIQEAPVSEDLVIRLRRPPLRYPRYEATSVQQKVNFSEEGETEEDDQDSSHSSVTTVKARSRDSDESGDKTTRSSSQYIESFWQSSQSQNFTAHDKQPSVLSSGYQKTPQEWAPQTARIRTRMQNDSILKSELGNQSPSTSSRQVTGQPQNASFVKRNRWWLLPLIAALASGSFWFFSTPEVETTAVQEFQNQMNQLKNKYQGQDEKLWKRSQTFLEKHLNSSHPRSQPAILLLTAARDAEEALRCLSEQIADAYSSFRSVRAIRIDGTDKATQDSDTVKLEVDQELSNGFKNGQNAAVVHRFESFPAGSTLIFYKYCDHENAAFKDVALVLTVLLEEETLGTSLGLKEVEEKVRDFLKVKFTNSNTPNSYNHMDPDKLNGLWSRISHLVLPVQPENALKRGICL

[10] = biological target: Alpha-bungarotoxin (Bungarus multicinctus) (UniProt P60615); experiment: alpha-bungarotoxin binders on microarray, profiling panel, artefact control for SMM control protein annotation, biochemical, small-molecule microarray, Alexa647 label, 635/667 nm fluorescence (AID 1117); details: alpha-BTX-A647 binding fluorescence, higher = more signal
Sequence of Alpha-bungarotoxin (Bungarus multicinctus) (P60615 whole entry, looked up): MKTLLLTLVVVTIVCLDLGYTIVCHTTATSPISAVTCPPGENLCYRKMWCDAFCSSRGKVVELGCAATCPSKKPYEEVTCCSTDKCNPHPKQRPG

Structure (SMILES) | composite z-score [1] | z-score [2] | composite z-score [3] | composite z-score [4] | composite z-score [5] | composite z-score [6] | composite z-score [7] | composite z-score [8] | composite z-score [9] | composite z-score [10]
CC(C)(C)OC(=O)CC[C@@]1(C(=O)NCCN2CCOCC2)N=C(c2ccc(OCCCO)cc2)O[C@@H]1c1ccccc1N=[N+]=[N-] | 1.32 | -0.291 | 0.609 | 0.147 | 0.0196 | 0.108 | 0.171 | 0.991 | 0.694 | 0.783
O=C(NCc1ccccc1)[C@@]1(CCS(=O)(=O)c2ccccc2)N=C(c2ccc(OCCCO)cc2)O[C@H]1c1ccccc1 | 1.44 | -2.25 | -0.125 | 1.43 | 0.112 | 0.111 | 0.0055 | -0.0597 | 1.32 | 2.03
C=CCOC(=O)[C@@H]1[C@H]2C(=O)O[C@H](c3ccccc3)[C@H](c3ccccc3)N2[C@H](c2ccc(OCCOC(=O)[C@@H]3C[C@@H]4C(=O)N[C@@H](Cc5ccccc5)C(=O)N4[C@@H]3c3ccc(O)cc3)cc2)[C@@]12C(=O)Nc1ccc(I)cc12 | 1.38 | -0.726 | 0.56 | 0.75 | 0.299 | -0.0981 | 0.178 | -0.0784 | -0.289 | 1.02
CN1C(=O)C2C=CC(C(O)c3cccs3)N(Nc3ccccc3)C2C1=O (stereo not given) | 0.548 | -0.304 | 0.0032 | 0.041 | -0.591 | 0.211 | 0.265 | 0.0924 | 0.558 | 0.336
Cc1ccc(C(C)CC(O)C2C=CC3C(=O)N(C)C(=O)C3N2NC(=O)OC(C)(C)C)o1 (stereo not given) | 0.598 | 0.255 | 1.19 | 1.73 | 0.0152 | 0.246 | 0.424 | 0.226 | 1.27 | 1.73
COCC(=C=CC[C@@H](O)c1ccccc1OCCO)C[C@@H](O)c1cc(Cl)cc(Cl)c1O | 1.44 | -2.21 | 0.635 | 0.362 | -0.534 | -0.126 | -0.14 | -0.0863 | 0.704 | 0.792
Cc1ccc(S[C@]2(C(=O)NCCN3CCOCC3)CC(=O)N(Cc3ccccc3Cl)[C@@H]2c2ccc(CO)cc2)cc1 | 1.02 | -0.815 | -0.989 | -0.343 | 0.148 | -0.12 | -0.0035 | -0.339 | 0.733 | -0.146
C=CCN(Cc1ccccc1)C(=O)C(c1cccs1)N(CCOCCO)C(=O)/C=C\C(=O)O (stereo not given) | -0.762 | 0.448 | -2.24 | -0.512 | 0.446 | -0.256 | -0.0035 | -0.0712 | -1.45 | -1.82
NC(=O)[C@@H]1[C@H]2C(=O)O[C@H](c3ccccc3)[C@H](c3ccccc3)N2[C@H](c2ccc(O)cc2)[C@@]12C(=O)Nc1ccc(C#CC3(O)CCCCCC3)cc12 | 0.124 | -0.293 | -0.0941 | -0.363 | 0.555 | -0.202 | 0.0684 | 0.179 | 1.59 | -0.115
C=CCNC(=O)[C@H]1[C@@H]2C(=O)O[C@@H](c3ccccc3)[C@@H](c3ccccc3)N2[C@@H](c2ccccc2OCCO)[C@]12C(=O)Nc1ccc(C#CC3=CCCCC3)cc12 | 1.12 | -3.52 | 0.531 | 0.904 | -0.321 | -0.1 | 0.0588 | 0.163 | 0.358 | 0.99
C=CCC(OC(C)=O)[C@@H]1[C@@H](N(Cc2ccc(-c3cccc(C(F)(F)F)c3)o2)C(=O)c2ccc(-c3ccccc3)cc2)c2cc(OCCCO)ccc2N1C(=O)c1ccc(-c2ccccc2)cc1 (stereo not given in full) | -0.165 | -0.614 | -0.15 | -0.104 | 1.35 | 0.0214 | 0.275 | 0.26 | -0.228 | 0.288
CN(C)C(=O)[C@]1(Cc2ccccc2CN=[N+]=[N-])N=C(c2ccc(OCCCO)cc2)O[C@@H]1c1ccccc1CN=[N+]=[N-] | 1.47 | -3.12 | 0.189 | 0.324 | 0.708 | 0.216 | 0.249 | 0.76 | 1.39 | 0.832
CC1CC/C=C\[C@H]2OC34C=CCN(c5ccc(Cl)cc5)C(=O)[C@H]3N(CCO)C(=O)[C@]4(C)C2C(=O)O1 (stereo not given in full) | -1.01 | -1.35 | -1.1 | -0.795 | -0.633 | -0.124 | -0.367 | -0.342 | -0.485 | -0.445
